{
  "source": "paper PMC12136788",
  "binders": {"B1": {"name": "chrX:133301433:133301604:-|3pUTR|ENSG00000076716|msi1|total|mutant (ssRNA)", "RNA": "GGGAGUUCUACAGUCCGACGAUCUUGUUUUUCUUGGGGGAUGGGGUGGGGUGGGAGCCGGCCGAGCUGAGAAUACUACAUCUCCGUGGUGACCUUCCGCCACGUGGGUGAAGUGGCAAAGGCCAUGGCCAUAUCUGUUGUCCCCAACAGAGGAUUGAGCAUCA"}, "B2": {"name": "chr21:44851366:44851434:-|CDS_3pUTR|ENSG00000183255|msi1_unk|total|mutant (ssRNA)", "RNA": "GGGAGUUCUACAGUCCGACGAUCAGGACAGUCCUCUCGUCUUGCAGACUGGUGACCUUCUAUUCCCUGUUCAUCUCUGUUUCCCGAUUCCGUCACUUGAAAUAAGAAAUCUUUGGGGUUUGGGCUUUUUUAUACUCUUCUCAGCAACAGAGGAUUGAGCAUCA"}, "B3": {"name": "ENSG00000142192:stop:overlap|stop_codon|ENSG00000142192|stop_codon|NA|stop_codon (ssRNA)", "RNA": "GGGAGUUCUACAGUCCGACGAUCAGAUGCAGCAGAACGGCUACGAAAAUCCAACCUACAAGUUCUUUGAGCAGAUGCAGAACUAGACCCCCGCCACAGCAGCCUCUGAAGUUGGACAGCAAAACCAUUGCUUCACUACCCAUCCAACAGAGGAUUGAGCAUCA"}, "B4": {"name": "chr1:13115521:13116400:-|CDS|ENSG00000275774|control|control|control (ssRNA)", "RNA": "GGGAGUUCUACAGUCCGACGAUCGAACAGAGCAAACAAGAGGUAGAGGUGAAAAAUGCUAAGUCAGAAGAGGAGCAGAGCAGUAGCUCCAUGAAGAAAGAUGAGACUCAUGUAAAGAUGGAGUCUGAGGGGGGUGCAGAAGACCAACAGAGGAUUGAGCAUCA"}, "B5": {"name": "ENSG00000070961:be:win_5251|3pUTR|ENSG00000070961|bound_else_gene|NA|bound_elsewhere_windowed (ssRNA)", "RNA": "GGGAGUUCUACAGUCCGACGAUCUGGAUUCUUUAGCUCUCUUUUUCUUUCCUUCAUCUACCUUCUUCUCUUUUUUGCCUCUGUCUUUACCCUUUAGAAACUGGCAUGUGUUAGGGCCCAGAUUUCACCAGAUACACAAUCCUCCAACAGAGGAUUGAGCAUCA"}, "B6": {"name": "ENSG00000198589:be:win_6101|CDS|ENSG00000198589|bound_else_gene|NA|bound_elsewhere_windowed (ssRNA)", "RNA": "GGGAGUUCUACAGUCCGACGAUCUAGGAAAUCAGAACUCAGAAAACGAGAUCCUCCUGGAAGGCGAUGAUGAUACUCUGUCAUCCGUGGAUGAGAAAGAUUUAGAGAAUCUUGCCGGUCCUGUUAGCCUGAGCACACCAGCUCCAACAGAGGAUUGAGCAUCA"}},
  "note": "Whole data set: some 5,800 sequences, median “enrichment r” near 0.68, cut for the highest 2% near 11. For the sample, the highest values were picked, then their nearest neighbours and some sequences at random.",
  "data": [
    {"biological_target": "T1, UNK ZnF1-6 (called full-length) (human, UniProt Q9C0B0 30-357)", "T1 sequence": "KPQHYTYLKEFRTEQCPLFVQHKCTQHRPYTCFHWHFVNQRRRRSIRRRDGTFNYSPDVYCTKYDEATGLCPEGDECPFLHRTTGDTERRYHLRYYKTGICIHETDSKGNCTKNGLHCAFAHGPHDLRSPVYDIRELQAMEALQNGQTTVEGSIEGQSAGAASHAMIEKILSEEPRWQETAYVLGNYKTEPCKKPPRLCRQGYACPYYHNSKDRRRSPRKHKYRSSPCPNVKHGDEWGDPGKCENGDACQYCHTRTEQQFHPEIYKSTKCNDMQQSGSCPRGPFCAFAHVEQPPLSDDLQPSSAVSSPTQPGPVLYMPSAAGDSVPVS", "assay": "nsRBNS (natural sequence RNA bind-n-seq); RBNS binding buffer (assumed for nsRBNS): 25 mM Tris pH 7.5, 150 mM KCl, 3 mM MgCl2, 0.01% Triton X-100, 500 ug/ml BSA, 20 U/ml SUPERase-In, 4 C; UNK is unkempt and MSI1 is Musashi-1; names of the RNAs are library labels; protein concentration not given here; high values mean tight binding", "units": {"binding signal": "enrichment R"}, "values": [
      {"binder": "B1", "binding signal": 1.2},
      {"binder": "B2", "binding signal": 0.43},
      {"binder": "B3", "binding signal": 0.618},
      {"binder": "B4", "binding signal": 0.882},
      {"binder": "B5", "binding signal": 1.45},
      {"binder": "B6", "binding signal": 0.619}
    ]}
  ]
}
